Among all 69,000 compounds or so, about 950 (1.4%) showed an effect of 50% or more. This excerpt belongs to a sample that is enriched for strong results.
test system: Mycobacterium tuberculosis; assay: Cornell M. t heat shock assay; format: functional, organism-based; set-up: dose or concentration left out as unconfirmed; further: in the data most compounds retested in dose-response had high values

| Compound | Percent Effect |
| --- | --- |
| C=C/C=c1\c(=C/C)oc2c(NCc3ccccc3)nc(CC)nc12 | 75.04% |
| Cc1cc(N(C)Cc2cc(C)on2)n2nc(C)c(C)c2n1 | 82.43% |
| Cc1cc(F)ccc1N1CCC(N2C[C@@H](C)[C@@](C)(O)C2)CC1 | 33.53% |
| CC(O)CNc1nc(-c2cccnc2)nc2c1CCC2 (configuration not stated) | 6.387% |
| COc1ccc(C[C@H]2CN(C(=O)c3ccc(C)nc3)CC[C@@H]2OC)cc1.O=C(O)C(F)(F)F | -2.913% |
| Cc1cccc(CN2CCCC3(CCC(=O)N3CCN(C)C)CC2)n1.O=C(O)C(F)(F)F.O=C(O)C(F)(F)F (configuration not stated) | -9.93% |
| Cc1cnn(CC2CCCN2Cc2nc3ccccc3nc2C)c1 (configuration not stated) | 7.151% |
| CC(=O)Nc1c(C)noc1/C=C\c1ccc(C)c(S(=O)(=O)NC2CC2)c1 | 14.26% |
| CC(=O)N1CC(=O)N(c2ccccc2)CC12CCN(Cc1ccoc1)C2.O=C(O)C(F)(F)F (configuration not stated) | -0.426% |
| CC(C)n1nc(CN2CCOCC2)c2c1CN(C(=O)c1ccno1)C2.O=C(O)C(F)(F)F | 17.65% |
| Cc1ccccc1C1CCN(CCn2cc(-c3nccs3)nn2)C1 (configuration not stated) | 59.14% |
| Cc1nccc(C2CCCCN2Cc2ccccc2)n1 (configuration not stated) | -13.8% |
| O=C(N[C@@H]1CN(Cc2ccccc2)C[C@@H]2CCCO[C@@H]21)C1CC1.O=C(O)C(F)(F)F | -8.331% |
| c1ccc(O[C@H]2COCCN(Cc3cccc4c3OCO4)C2)cc1 | -21.01% |
| COCCCNC(=O)c1cc(-c2cnc(N(C)C)nc2)cn1CC1CC1.O=C(O)C(F)(F)F | 0.3583% |
| CC(C)N1CCc2nnc(COc3cncnc3)n2CC1.O=C(O)C(F)(F)F | -11.8% |
| Cc1nnc2n1CCN(Cc1csc(-c3ccsc3)n1)C2 | -0.9289% |
| CN(C)CCOCc1nnc2n1CCN(CC1CC1)CC2.O=C(O)C(F)(F)F.O=C(O)C(F)(F)F | -19.96% |
| CNC(=O)c1cc2c(nc1N(C)C)CCN(c1ncc(C)cn1)CC2.O=C(O)C(F)(F)F | 38.06% |
| Cl.NC(=O)C1CN(c2ccc(F)cc2)CCN1 (configuration not stated) | 7.399% |
| CN(CCCc1cc(-c2ccc(F)cc2)n(C)n1)CC(N)=O | 51.67% |
| Cc1cc(F)ccc1N1CCC(N2C[C@@H](CN(C)C)[C@@H](CO)C2)CC1 | 101.8% |

| Compound | Percent Effect |
| --- | --- |
| Cc1noc(C)c1C(=O)N1C[C@@H]2COC[C@]2(COc2ccccn2)C1.O=C(O)C(F)(F)F | -29.95% |
| CCCn1[nH]cc/c1=N\C(=O)CN1CCc2c(nc(C3CC3)n2C)C1 | 7.757% |
| COCCN1CCC2(CC1)CC(NC(=O)CN(C)C)c1ccccc1O2.O=C(O)C(F)(F)F.O=C(O)C(F)(F)F (configuration not stated) | -9.867% |
| CC(C)c1ccc(CN2C(=O)C3(CCNCC3)Nc3ccccc32)cc1 | 76.57% |
| CC(C)NC(=O)[C@@H]1C[C@@H]2CCN(Cc3ccoc3)C[C@H]2O1.O=C(O)C(F)(F)F | 43.76% |
| CC(C)=CCN1C(=O)[C@H]2CC[C@@H]1CN(C(=O)CCc1n[nH]c(C)c1C)C2 | -27.57% |
| Cc1ccc(-c2cc(C3CCNCC3)nc(C)n2)cc1.Cl | -12.8% |
| Cc1cc(C(=O)NCC2OCCc3cn(CC4CC4)nc32)c(C)[nH]1 (configuration not stated) | 105.1% |
| Cc1cc(Nc2ncccn2)nc(C2CCCN(CCO)C2)n1 (configuration not stated) | 17.06% |
| COCC(=O)N(C)Cc1nc(N2CCCC2)ncc1-c1ccncc1.Cl | -16.19% |
| O=C(O)C(F)(F)F.O=C(O)C(F)(F)F.c1cnc(N2CCO[C@H]3CN(CC4CC4)C[C@H]32)nc1 | -34.72% |
| Cc1noc(NC(=O)CCNC(=O)c2ccc(Br)cc2)n1 | -35.97% |
| O[C@@H]1CN(c2cnc3ccccc3n2)CC[C@H]1c1ccc2c(c1)OCO2 | 107.1% |
| OC1(CN2CCCCC2)CCN(Cc2c[nH]c(CC3CCCC3)n2)C1 (configuration not stated) | 56.92% |
| CCc1ccc(CN(CCN(C)C)Cc2ccc(C)s2)nc1 | 88.98% |
| Cc1ccc(CNCC(C)Oc2ccccn2)cc1.Cl (configuration not stated) | -12.77% |
| c1ccc(COc2ccccc2CNC2CCc3ncnn3C2)cc1 (configuration not stated) | 4.249% |
| Cn1nc(CN2CCCCC(N)C2)c2c(Cl)cccc21 (configuration not stated) | -3.376% |
| Cc1cccc(CN2CC3(CCN(C4CCOC4)CC3)OCC2=O)n1.O=C(O)C(F)(F)F.O=C(O)C(F)(F)F (configuration not stated) | -30.47% |
| O=C(NCCN1CCOCC1)c1ccn(-c2ccc3ccccn23)n1.O=C(O)C(F)(F)F | -22.38% |
| Cc1cc(C2CCNCC2)nc(-c2ccsc2)n1.Cl | -13.2% |
| Cc1ccc(CN2Cc3ccccc3O[C@]3(CC[C@H](CO)CC3)C2)o1.Cl | -44.64% |

| Compound | Percent Effect |
| --- | --- |
| O=C(O)C(F)(F)F.O=C(O)C(F)(F)F.O=C(O)C(F)(F)F.c1cc(CN2CCN3C[C@H](Oc4cncnc4)C[C@H]3C2)ccn1 | 11.96% |
| CC(C)Nc1oc(-c2ccc(S(=O)(=O)N(C)C)o2)nc1C#N | -8.92% |
| CN(C)C(=O)COCC1CN(Cc2ccoc2)Cc2ncn(C)c21.O=C(O)C(F)(F)F.O=C(O)C(F)(F)F (configuration not stated) | -26.5% |
| COc1cccc(CN2CCC3(CC2)CCN(C(=O)[C@@H]2CCCO2)C3)c1.O=C(O)C(F)(F)F | -4.383% |
| CC(C)c1nnc2n1CC(CNCc1cccnc1)CC2 (configuration not stated) | -38.13% |
| COc1ccc(CNCC(C)Oc2ccccn2)cc1.Cl (configuration not stated) | -11.53% |
| CCCc1cc(NCCN2CCNC2=O)n2nccc2n1 | -6.778% |
| CN(C)CCCNCCC(c1ccccc1)C1CCOC(C)(C)C1.O=C(O)C(=O)O (configuration not stated) | 21.84% |
| Cc1cnc(C(=O)N2CCN(C(=O)C(C)C)[C@@H]3CS(=O)(=O)C[C@@H]32)cn1 | 4.224% |
| Cc1nc(CN2CCCC(N(C)CCCc3ccccc3)C2)no1 (configuration not stated) | -1.488% |
| O=C1CCCC2=C1C(c1ccccc1F)Nc1nonc1N2 (configuration not stated) | -20.35% |
| CN1CCCCC1c1ncc2c(n1)CCN(Cc1ccccc1Cl)C2 (configuration not stated) | 87.15% |
| CCC(CC)C(=O)N1CCOC2(COCCN(CC(=O)NC)C2)C1.O=C(O)C(F)(F)F (configuration not stated) | -7.076% |
| Cl.O=c1c2sccc2nc2n1CCN(Cc1cc(F)ccc1F)CC2 | 0.6259% |
| O=C(NCCc1cccc(Cl)c1)C1CCOCC1 | -3.977% |
| Cc1noc(C)c1CN1CCc2c(CNc3nccs3)n[nH]c2C1.O=C(O)C(F)(F)F | 8.041% |
| CC(C1CCN(Cc2cccc(OC(F)F)c2)CC1)N1CCOCC1 (configuration not stated) | 1.128% |
| CCCc1cc(=O)[nH]c(-n2nc(-c3cccs3)cc2N)n1 | 106.1% |
| COc1ccc(-c2nc(CNCCn3cccn3)cs2)cc1 | 106.9% |
| CC(C)OCCCN(Cc1cnn(C)c1)Cc1ccccn1.O=C(O)CC(O)(CC(=O)O)C(=O)O | -10.12% |
| CNC(=O)C1CNCCN1C(=O)c1ccc(C(F)(F)F)nc1C.Cl (configuration not stated) | 13.87% |
| OCCOc1cc(F)ccc1NCc1cccc(F)c1F | -41.85% |

| Compound | Percent Effect |
| --- | --- |
| O=c1cc(CN2CCCC2)nc2n1CCCN(Cc1ccsc1)C2 | -27.96% |
| CN(Cc1cncnc1)[C@H]1CN(C(=O)c2ccco2)[C@@H]2CCCO[C@@H]21 | -2.729% |
| CC(C)CCN1CCc2cc(C(=O)N(C)C)c(NCC3CC3)nc2CC1.O=C(O)C(F)(F)F.O=C(O)C(F)(F)F | -33.33% |
| CC(=O)N1[C@H](CN(C)C)C[C@@H]2CN(C(=O)c3cccn3C)CC[C@@H]21.O=C(O)C(F)(F)F | -10.3% |
| O=C(C1CCC1)N1C[C@@H]2CN(Cc3ccncc3)C(=O)[C@@H]2C1.O=C(O)C(F)(F)F | 6.384% |
| CN1CCN(C(=O)CCc2cccnc2)c2ccc(F)cc21 | 15.62% |
| CC(C)c1cc(=O)[nH]c(-n2nc(C3CC3)cc2N)n1 | 103% |
| COc1ccccc1CNC(Cc1cccs1)c1nc(C)c(C)s1.Cl (configuration not stated) | 6.532% |
| Cc1cc(C(F)(F)F)n2nc(C3CCCN3C3CCSCC3)cc2n1.O=C(O)CC(O)(CC(=O)O)C(=O)O (configuration not stated) | -13.15% |
| CCC1(CC)Cc2ccccc2-c2nc(CN(C)C)nc(O)c21 | 51.81% |
| CCCn1cc(-c2ccnc(NC3CCc4ccccc43)n2)c(C)n1 (configuration not stated) | 18.89% |
| Cc1nnc2n1CCN(Cc1ncc(-c3ccc(Cl)cc3)o1)C2 | -15.98% |
| CS(=O)(=O)NCc1cc(=O)n2c(n1)CN(CC1CC1)CCC2.O=C(O)C(F)(F)F | 5.307% |
| CCc1onc(C)c1C(=O)N1CCC(c2cc3ncccc3cn2)CC1 | 13.11% |
| CCC(C)(C)NC(=O)c1ncn2c1CN(C)S(=O)(=O)c1ccccc1-2.O=C(O)C(F)(F)F | -13.28% |
| CS(=O)(=O)NCCn1ccc(-c2cccs2)n1 | 0.1994% |
| Cc1cc2cc(C(=O)N3CC[C@H](O)[C@]4(CCCO4)C3)ccc2o1 | -15.2% |
| O=C(O)C(F)(F)F.c1coc(CN2CCC3(CC2)COC(COCC2CC2)C3)c1 (configuration not stated) | -19.69% |
| CCC(=O)N1CCc2[nH]cnc2C12CCN(C(=O)CCS(C)(=O)=O)CC2 | 77.54% |
| N[C@@H]1CCC[C@@H](Oc2ccc(F)cc2Oc2cccc(F)c2)[C@@H]1O | 1.479% |
| COCC1CN(CC2CC2)Cc2nn(CC3CC3)cc21.O=C(O)C(F)(F)F (configuration not stated) | -19.88% |

Reference: ChEMBL document CHEMBL3988442, “University of Dundee, Small-Polar-MMV Screening Library” (2021)
